Hit rate of the full screen: of about 16,000 compounds, about 70 (0.4%) were called active. No stated cut-off is given here; in the data, active means inhibition above about 50%; inactive means the rest. Only a selection was taken, and actives are over-represented in it overall.
These compounds were tested against Kappa-type opioid receptor (Homo sapiens) (UniProt P41145) (assay: antagonists of human kappa opioid receptor OPRK1, Maybridge library (AID 652031)). Details: OPRK1 cells, antagonist mode, fluorescence readout; at 9 µM; stronger effect = higher value.
Kappa-type opioid receptor (Homo sapiens), sequence (P41145 whole entry, looked up): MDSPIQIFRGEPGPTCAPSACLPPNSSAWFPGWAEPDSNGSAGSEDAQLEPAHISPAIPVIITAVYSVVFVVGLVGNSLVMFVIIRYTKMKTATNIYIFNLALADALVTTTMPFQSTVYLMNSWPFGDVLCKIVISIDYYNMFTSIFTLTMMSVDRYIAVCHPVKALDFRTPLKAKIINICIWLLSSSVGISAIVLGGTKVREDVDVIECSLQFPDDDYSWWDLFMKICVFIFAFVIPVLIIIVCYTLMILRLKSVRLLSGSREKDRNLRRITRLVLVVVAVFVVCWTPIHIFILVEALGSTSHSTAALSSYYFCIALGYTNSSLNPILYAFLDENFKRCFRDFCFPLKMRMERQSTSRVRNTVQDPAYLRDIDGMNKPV

SMILES	inhibition
COc1ccc(Cc2nc(C(C)(C)C)cs2)cc1	10.7% (inactive)
FC(F)(F)c1cnc(NN=C2CCSCC2)c(Cl)c1	-7.6% (inactive)
CSc1cccc(NC(=O)C(=O)NCCc2ccccn2)c1	17.5% (inactive)
O=C1CCCCC(=O)c2ccccc2N1	7.1% (inactive)
CC(C)(C)c1cc(NC(=O)/C(C#N)=C/c2cccc(Cl)c2Cl)c(C(N)=O)s1	-7.1% (inactive)
O=C(NNC(=S)Nc1ccccc1Cl)c1ccc(OC(F)(F)F)cc1	19.8% (inactive)
O=C(N/N=C/c1cccs1)C(=O)Nc1ccc(Cl)c(Cl)c1	-4.8% (inactive)
CC(C)n1c(SCC(=O)c2cccc([N+](=O)[O-])c2)nc2cc(C(F)(F)F)ccc21	-1.6% (inactive)
Cc1ccc(Oc2c(C)[nH]c(=S)[nH]c2=O)cc1	-1.2% (inactive)
O=C(Nc1ccc(OCc2ccccc2)cc1)Nc1ccc2c(c1)C(=O)OC2	-8.9% (inactive)
O=[N+]([O-])c1ccc(CSc2nc3cc(Cl)c(F)cc3[nH]2)cc1	-10.8% (inactive)
CCOCCOCCN(CC)c1ccc(N=Nc2c(C#N)cc([N+](=O)[O-])cc2C#N)c(NC(C)=O)c1	-11.4% (inactive)
Cn1cc(C(=O)Nc2ccc(F)c(Cl)c2)c(N)n1	20.6% (inactive)
N#CCc1ccc(NC(=O)c2ccccc2C(=O)Nc2ccc(CC#N)cc2)cc1	20.8% (inactive)
N#CCc1ccc(OC(=O)c2cccnc2)cc1	-6.4% (inactive)
Cn1nc(C(C)(C)C)c(NC(=O)c2sccc2Cl)c1C(C)(C)C	-1.9% (inactive)
Cc1cc(/C(N)=N/OC(=O)c2cccs2)c(-c2ccccc2)o1	-13% (inactive)
CSc1sc(C(=O)Nc2cccc(Cl)c2)c(-c2cccs2)c1C#N	5.9% (inactive)

SMILES	inhibition
Cc1ccc(C(=O)N2CCN(c3cccc4[nH]ccc34)CC2)cc1	2.5% (inactive)
Oc1ccccc1C=NCCCN=Cc1ccccc1O	-15.8% (inactive)
CCOC(=O)Cn1sc2nc(C)cc(C)c2c1=O	-8.2% (inactive)
O=[N+]([O-])c1ccc(CSc2nnc(-c3ccncc3)o2)cc1	-7.8% (inactive)
O=C(O)c1nccnc1C(=O)NCCSCc1c(F)cccc1Cl	2.6% (inactive)
N#C/C(=C\C=C\c1ccccc1)c1nc2ccccc2[nH]1	13.4% (inactive)
O=C(NNC(=S)Nc1ccc(S(=O)(=O)N2CCCCC2)cc1)c1ccncc1	6% (inactive)
O=C(O)CC1(CC(=O)Nc2ccccc2-n2cccn2)CCCCC1	6.9% (inactive)
Cc1nn(S(=O)(=O)c2ccc(Cl)cc2)cc1-c1ccccc1	0.1% (inactive)
CCOC(=O)CCSc1cc(-n2cccc2)c(Cl)cc1[N+](=O)[O-]	-12.9% (inactive)
CCOC(=O)c1nnc2c(Br)c(C)nn2c1C	3.1% (inactive)
O=C(O)C1CCC1C(=O)Nc1nnc(C2CC2)s1 (stereo unspecified)	7.5% (inactive)
Clc1ccc(CO/N=C/c2nc3ccccc3s2)cc1	16.1% (inactive)
COc1cccc(C(=O)c2sc3nsc(SCc4ccc(F)cc4)c3c2N)c1	81.9% (active)
Cc1nc2sc(-c3ccccc3)cc2c(=O)o1	-0.4% (inactive)
O=C(N/N=C/c1ccc(Cl)cc1Cl)/C(=C/c1cccs1)NC(=O)c1ccccc1	11.5% (inactive)
Cc1nnsc1C(=O)NN(C)c1ccc([N+](=O)[O-])cn1	14.8% (inactive)
CC(C)(C)c1cc(C(=O)/C=C2/NC(=O)CS2)no1	6.7% (inactive)

— PubChem BioAssay AID652031 (The Scripps Research Institute Molecular Screening Center, 2013)
